# Sampled rows, rich in hits. Any-hit rate of the full collection: about 10%.
# FLuc inh: inhibitors of firefly (Photinus pyralis) luciferase | purified P. pyralis luciferase, luminescence, biochemical | Potency, µM (highest dose often 115 µM), hits mostly inhibitors | actives 2.5% (n = 76,000); also: nearly all actives have a fitted effect of over 65% in size
#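 Inhibitors were tested against purified firefly luciferase in a biochemical, low-substrate format (both substrates at 10uM) and luminescence measured with a CCD imager.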
# NPR1 antag: human Npr1 receptor antagonism | P16066 | HEK293 hNpr1 GloSensor cGMP, ANP-stimulated luminescence | Potency, µM (series often up to 46.3 µM), most hits filed as inhibitors | actives 1.6% (n = 76,000); calls by dose curve; also: nearly all actives have a fitted effect of over 60% in size
#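 Compound pre-incubated 30 min at room temperature on GloSensor-loaded HEK293 cells stably carrying hNpr1 and the pGS-40F cGMP biosensor. Stimulation uses hNppA at 0.1 nM final; luminescence is taken at baseline and 20 min post-agonist.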
# HEK cytotox: HEK 293 cell cytotoxicity | HEK 293 viability, ATP luminescence (CellTiter-Glo), 48-72 h | Potency, µM (series often up to 115 µM), hits mostly inhibitors | actives 6.6% (n = 94,000) | AID 1345083; also: nearly all actives have a fitted effect of over 60% in size
#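 Viability of HEK 293 cells, plated at 250 cells/well, was judged by cellular ATP after compound treatment for 48 or 72 hr. Luminescence was imaged 10 min after CellTiter-Glo addition at room temperature.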
# 3T3 cytotox: cytotoxic compounds in NIH 3T3 cells; AID 1345082; NIH 3T3 viability, CellTiter-Glo ATP luminescence, 48-72 h; actives 4.3% (n = 94,000); Potency, µM (series often up to 96.7 µM), most hits filed as inhibitors; also: nearly all actives have a fitted effect of over 55% in size
#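 Cytotoxicity is measured as loss of cellular ATP: NIH 3T3 cells (400/well) are exposed to compound for 48 or 72 hr at 37 °C, then CellTiter-Glo luminescence is imaged after 10 min at room temperature.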
# GPT2 inh: blocks human glutamate pyruvate transaminase 2; Q8TD30; Recombinant GPT2, coupled pyruvate oxidase/HRP Amplex Red fluorescence; Potency, µM (series often up to 57.7 µM), most hits filed as inhibitors; actives 0.25% (n = 100,000); AID 1671188; also: nearly all actives have a fitted effect of over 60% in size
#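 Fluorescence read-out: pyruvate from GPT2 turnover coupled to pyruvate oxidase, HRP and Amplex Red (0.2mM ThPP, 0.2U/mL PO and HRP, 50uM Amplex final). Substrates 250uM a-KG, 2mM L-alanine; enzyme 10ng/uL; 30 min RT.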
# Hits are given with their value; - = inactive; ? = inconclusive; . = no result shown; ! = repeats disagree. Unless noted, calls follow the shape of the dose curve; as a rule, active = well fitted curve in the direction sought with a large enough effect; inconclusive = small, poorly fitted or top-dose-only effect, or another doubt; inactive = no such curve, though single readings can be large; an effect the other way counts as inactive or inconclusive.
SMILES,FLuc inh,NPR1 antag,HEK cytotox,3T3 cytotox,GPT2 inh
COc1ccc2[nH]c(C[C@@H]3C[C@@H](C(C)C)[C@H](CNCc4ccccc4O)C=C3C)nc2n1,-,?,45µM,35µM,-
O=C(Cc1cccc(F)c1)N1CC(Oc2cccc(-c3nc(-c4ccccc4)no3)c2)C1,.,.,?,35.5µM,-
Cn1ccc2c(C(=O)NCc3cccnc3)nc(-c3ccc(CO)cc3)cc21,-,-,-,45µM,-
COc1cccc(CN2Cc3nc(-c4cccc(O)c4)ccc3OCC2=O)c1,-,-,100µM,?,-
O=C(NCc1cccc(C(F)(F)F)c1)c1cn2cc(-c3ccc(F)cc3)sc2n1,.,.,?,40µM,-
O=C(c1cccs1)N1CC(c2noc(C3CCCN3CC3CC3)n2)C1 (stereo not given),-,-,-,-,-
CCCNC(=O)c1coc(COc2ccc3c(c2)C(c2ccc(F)cc2)N(C(=O)C(C)C)CC3)n1 (stereo not given),-,-,?,22.4µM,-
CC(=O)NC1(C)CCN(Cc2ccccc2-c2ccccc2Oc2ccccc2)C1 (stereo not given),-,-,?,79µM,-
CCOC(=O)c1cccc(NC(=O)c2ccc3c(c2)N(C)C2CCCCCN2C3=O)c1 (stereo not given),?,-,32µM,?,-
Cn1ncc2c(C(=O)NC3CCN(Cc4ccccc4)CC3)cc(-c3ccc(C(F)(F)F)cc3)nc21,.,.,-,-,.
O=C(N[C@H]1CCN2C(=O)c3cc(-c4ccc(Cl)cc4)ccc3NC(=O)[C@H]12)c1cnccn1,-,-,79µM,?,?
Cc1nn(-c2ccccc2)c2c1C(C)N(C1CCN(C(=O)c3cccc(C(F)(F)F)c3)CC1)C2=O (stereo not given),.,.,44.7µM,?,.
CCC(C)NC(=O)CNC(=O)c1ccc(-c2cccc(C(F)(F)F)c2)cc1 (stereo not given),.,.,35µM,-,-
CN(Cc1ccccc1)c1ccc2nnc(-c3ccccn3)n2n1,-,-,?,44.7µM,-
COc1cc(-c2nc(-c3c(C)noc3C)cc3cc(CN(C)C)oc23)ccn1,-,-,79µM,40µM,-
COc1ccc(-c2ccc(NC(=O)c3ccc(F)cc3)cc2)nn1,.,.,-,-,.
COc1ccc(CNC(=O)c2nc3cccnc3n(Cc3ccc(OC)cc3)c2=O)cc1,.,.,79µM!,?,-
O=C(Nc1cc(-c2ccccn2)nn1-c1ccccc1)c1ccc(Cl)cc1,.,.,-,-,-
Cc1cccc(-c2cccc(CN3CCC(NC(=O)NC(C)C)CC3)c2)c1,.,.,?,?,-
O=C(NCCc1ccc(Cl)cc1)c1nc2cccnc2n(CCc2ccccc2)c1=O,.,.,?,?,-
O=C(C1CCN(CC2CC2)CC1)N1CCC(c2nc3ncccc3[nH]2)CC1,.,.,-,-,-
CC(C)CCN1CCCC2(COc3ccccc3C(=O)N2)C1 (stereo not given),-,-,?,?,-
CO[C@H]1C(=O)N(C2CCN(S(=O)(=O)c3cccnc3)CC2)[C@H]1c1ccncc1,-,-,-,-,-
O=C(Cc1ccccc1)NC1CCCN(c2ccc3nnc(C4CC4)n3n2)C1 (stereo not given),.,.,-,-,.
Cc1ccc([S+](=O)([O-])N2CCCC2C(=O)N2CCC(N3CCOCC3=O)CC2)cc1 (stereo not given),.,.,-,-,-
SMILES,FLuc inh,NPR1 antag,HEK cytotox,3T3 cytotox,GPT2 inh
CN1CCN(c2cc(=O)c3ccnc(N4CCN(c5ccccn5)CC4)c3o2)CC1,-,-,-,?,-
Cc1nnc2ccc(N3CCCN(C(=O)c4ccccc4)CC3)nn12,.,.,-,-,.
Cc1ccccc1CN1Cc2nc(-c3cnn(Cc4ccccc4)c3)ccc2OCC1=O,-,?,35.5µM,22.4µM,-
COC1C(=O)N(c2cccc(F)c2)C12CCN(C(=O)c1cc3ccccc3[nH]1)CC2 (stereo not given),?,-,31.6µM,?,-
O=C(C1CCCC1)N1CCC(C(=O)N2CCC(N3CCCC3=O)CC2)CC1,.,.,-,-,-
Cc1ccc(C2NC(=O)N(CC(=O)Nc3ccc(C(F)(F)F)cc3)C3=C2C(=O)OC3)cc1 (stereo not given),-,?,25µM,32µM,-
O=C(c1ccc(F)cc1F)N1CCC(Cc2nc(-c3cnccn3)no2)CC1,-,-,-,-,-
Cc1ccccc1C(=O)N1CCN(CCCn2nc3n(c2=O)CCCC3)CC1,.,.,-,-,.
CN(CCC(O)c1ccccc1)c1nccc(-c2cccnc2)n1 (stereo not given),-,-,32µM,?,-
CN1C(=O)C2(CCN(Cc3ccc(F)cc3)C2)c2ccccc21 (stereo not given),-,-,70.8µM,?,-
COc1ccccc1-c1cn2c(n1)CO[C@@H](CNCc1cccnc1)C2,-,-,?,-,?
N#Cc1ccc(CN2CCC(N3Cc4ccccc4C3=O)CC2)cc1,.,.,-,-,-
CCN1c2cc(C(=O)Nc3ccc(OC)c(OC)c3)ccc2C(=O)N2CCCCC21 (stereo not given),-,-,?,?,-
Cc1ccc(C(=O)N2CCC3(CC2)N=C(c2cccc(Br)c2)NO3)cc1,-,?,?,16µM,-
COc1ccccc1-c1cccc(C(=O)N2CCN(C(=O)Cc3cccc(Cl)c3)CC2)c1,.,.,?,?,-
COc1ccc2nc(C[C@@H]3C[C@@H](C(C)C)[C@H](CN(Cc4ccccc4F)Cc4ccccc4F)C=C3C)[nH]c2c1,-,-,?,14µM,-
O=C(c1nc(-c2ccccc2)c2ccccn12)N1CCN(c2ncccn2)CC1,-,-,79µM,-,-
COc1ccc(Nc2ccnc(N3CCCC(C(=O)NC4CCCC4)C3)n2)cc1 (stereo not given),.,.,?,39.8µM,-
CCc1nncn1C1CCN(C(=O)c2ccc(C)c(C)c2)CC1,-,-,-,-,-
CN1Cc2ccc(Nc3ccccc3)nc2C(C)(C(=O)NCc2ccc3c(c2)OCO3)C1 (stereo not given),-,-,79µM,50µM,?
O=C(c1ccc(C(F)(F)F)cc1)N1CCCC(C(=O)N2CCC(N3Cc4cccn4C3=O)CC2)C1 (stereo not given),.,.,?,-,-
O=C(N1CCCC(n2cc(-c3nc(-c4ccccc4)no3)nn2)C1)C1(c2ccccc2)CC1 (stereo not given),?,14.1µM,44.7µM,?,-
COc1cc(C)c2c(c1C)C[C@H](C(C)C(=O)NCc1cccs1)CC2 (stereo not given in full),-,-,?,35µM,-
Cc1cnc(C(=O)N[C@@H]2CCC[C@@H]2C(=O)NCCc2ccccc2)cn1,-,-,-,-,-
CCCNC(=O)C1CCc2sc(C(=O)N(C)C)cc2C1 (stereo not given),-,-,-,-,-
c1ccc(Oc2ccccc2-c2cc3c(cn2)CN(Cc2ccncc2)CCN3)cc1,-,-,?,?,-
COc1ccc(CC(=O)NC2CCN(c3nccc(Nc4ccccc4OC)n3)CC2)cc1,.,.,?,?,-
COc1ccc(Nc2ccnc(N3CCC(NC(=O)c4cccc(OC)c4)CC3)n2)cc1,.,.,35.5µM,?,-

# Compound activity from PubChem.
